# Bioassay records: PubChem BioAssay, National Center for Advancing Translational Sciences (NCATS)
# Most compounds without a hit are left out; they make up all but 2.9% or so of the library.
# ALOX12 inh: Primary qHTS assay for inhibitors of human arachidonate 12S-lipoxygenase (ALOX12): Round 2; actives 1.1% (n = 580,000); purified 12hLO, xylenol orange hydroperoxide absorbance; Potency, µM (highest dose often 108 µM), hits mostly inhibitors
#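 Hydroperoxide product was detected by ferrous iron/xylenol orange as the 573 to 405 nm absorbance ratio. Arachidonic acid at 40 uM (final) was turned over for 30 min at room temperature by 150 nM human 12hLO, pH 7.0 Hepes buffer, after 15 min compound preincubation.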
# POLB inh: qHTS Assay for Inhibitors of DNA Polymerase Beta. Potency, µM (highest dose often 114 µM), most hits filed as inhibitors. Pol beta primer extension/strand displacement, fluorescence kinetic. AID 485314, 2010. actives 1.3% (n = 340,000). P06746
#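 Homogeneous kinetic assay of primer extension and strand displacement by 10 nM Pol beta, preincubated 15 min at room temperature with compound before 50 nM substrate (final) was added. Read at 0 and 10 min; four-parameter Hill fit.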
# Pol iota inh: qHTS for Inhibitors of Polymerase Iota | DNA polymerase iota (Homo sapiens), Q9UNA4 | Pol iota fluorescent replication assay, 10 min | Potency, µM (series often up to 115 µM), most hits filed as inhibitors | actives 1% (n = 390,000) | AID 588590, 2011
#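 Fluorescent replication assay read twice, at 0 min and 10 min after adding 50 nM (final) substrate. Enzyme (10 nM) and compounds were first incubated 15 min at room temperature; enzyme-free buffer wells were negative controls.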
# POLK inh: qHTS for Inhibitors of Polymerase Kappa | DNA polymerase kappa (Homo sapiens), Q9UBT6 | purified Pol kappa, fluorescent DNA synthesis assay, 10 min | Potency, µM (top dose mostly 107 µM), usual class: inhibitors | actives 0.53% (n = 400,000) | AID 588579, 2011
#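 Here, compound and 10 nM enzyme are combined for 15 min at room temperature; adding 50 nM substrate (final) starts DNA synthesis, tracked by fluorescence at 0 and 10 min against buffer-only wells.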
# POLH inh: qHTS for Inhibitors of Polymerase Eta | DNA polymerase eta (Homo sapiens), Q9Y253 | recombinant Pol eta, fluorescent DNA replication assay | Potency, µM (top dose mostly 114 µM), actives largely listed as inhibitors | actives 1.2% (n = 390,000)
#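 Fluorescent replication assay: 50 nM final substrate added after a 15 min room-temperature compound preincubation with 10 nM enzyme. Signal taken at 0 min and again at 10 min.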
# PI5P4K alpha inh: qHTS for Inhibitors of phosphatidylinositol 5-phosphate 4-kinase (PI5P4K); Phosphatidylinositol 5-phosphate 4-kinase type-2 alpha (Homo sapiens), P48426; PI5P4Kalpha enzyme, ADP-Glo luminescence, 60 min; active compounds read low; max response, %; actives 1.2% (n = 330,000); active means max response of -50% or lower; inconclusive means between -30% and -50%; inactive means -30% or higher; further: value at the top dose of about 77 µM
# Target sequence (P48426 whole entry, looked up): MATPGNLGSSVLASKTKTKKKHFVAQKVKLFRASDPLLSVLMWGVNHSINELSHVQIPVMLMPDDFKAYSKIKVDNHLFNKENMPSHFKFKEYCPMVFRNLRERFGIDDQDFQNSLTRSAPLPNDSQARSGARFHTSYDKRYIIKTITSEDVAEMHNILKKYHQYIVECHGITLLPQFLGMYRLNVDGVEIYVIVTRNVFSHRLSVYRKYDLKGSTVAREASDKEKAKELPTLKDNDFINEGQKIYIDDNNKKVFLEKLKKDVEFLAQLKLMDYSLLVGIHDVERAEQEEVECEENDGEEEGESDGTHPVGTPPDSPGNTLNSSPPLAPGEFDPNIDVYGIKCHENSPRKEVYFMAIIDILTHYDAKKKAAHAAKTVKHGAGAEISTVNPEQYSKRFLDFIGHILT
#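 Human PI5P4Kalpha with substrate in 0.038 M HEPES pH 7.4, 0.28 mM EGTA, 0.1% CHAPS, 5% DMSO; reaction started with 5 microM ATP (final), 60 min at room temperature. ADP formed read by ADP-Glo luminescence.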
# Numbers stand for hits; 0 = inactive; ? = inconclusive; - = no result shown; ! = not active in a repeat; [ ] = another dose, or the depositor's remark. Unless noted, the call rests on the fitted dose curve; in most records, active means well fitted inhibition curve with a large enough effect; inconclusive means small, poorly fitted or top-dose-only effect, or another doubt; inactive means no such curve, though single readings can be large or run the other way.
SMILES,ALOX12 inh,POLB inh,Pol iota inh,POLK inh,POLH inh,PI5P4K alpha inh
COc1ccc(/C(O)=C2/C(=O)C(=O)N(Cc3ccco3)C2c2cccs2)cc1 (configuration not stated),20µM,?,0,0,0,-
CCOc1ccc(C(=O)NC(=S)Nc2ccccn2)cc1[N+](=O)[O-],0,0,0,0,0,0
O=C1NN(c2ccccc2)C(=O)/C1=C\c1ccc2c(c1)OCO2,?,0,0,0,0,0
COC(=O)c1ccn(Cc2c(Cl)cccc2Cl)n1,0,-,-,-,-,-
CCc1c(C)sc(NC(=O)C2CCC2)c1C#N,13µM,-,-,-,-,-
Cc1cc(CS(=O)(=O)CC(=O)NC2CCCCCC2)on1,0,-,-,-,-,-
CCCCCOc1ccc2oc(=O)c3c(c2c1)CCCN3C(=O)CN1CCCC(C(=O)OCC)C1 (configuration not stated),0,0,0,0,0,0
CCc1ccc(S(=O)(=O)Nc2ccc3nc(N4CCN(CCC#N)CC4)cc(C(=O)O)c3c2)cc1,11.2µM,-,-,-,-,-
Cc1ncccc1C(=O)N1CC(Oc2ccccc2-c2nc(-c3ccccc3)no2)C1,0,-,-,-,-,-
Cc1nc(CN2Cc3nc(-c4cc5ccccc5o4)ccc3OCC2=O)cs1,0,-,-,-,-,-
N#Cc1ccc2nc([C@H]3CCN(Cc4ccccn4)C3)[nH]c2c1,0,-,-,-,-,-
CC(C)(CC(=O)O)CC(=O)Nc1cccc2ccccc12,0,-,-,-,-,-
CC(Oc1ccccc1Cl)C(=O)Nc1ccc(S(=O)(=O)N2CCN(C)CC2)cc1 (configuration not stated),?,-,?,0,0,-67
O=[N+]([O-])c1cc2oc3c(c2c(C=NCc2ccccc2)c1O)CCCC3,0,0,0,0,?,-50
COc1cc(/C=C(\C#N)C(=O)N2CCOCC2)cc(Br)c1O,0,0,0,0,0,-61
CC(C)(C)c1[nH]nc2c1C(c1ccoc1)C(C#N)=C(N)O2 (configuration not stated),0,0,0,0,0,0
CC1=C(C#N)C(=O)NC(=O)/C1=C/c1ccc(-c2ccc(S(N)(=O)=O)cc2)o1,0,?,?,?,14µM,-96
O=C(O)C1=C[C@H](c2ccc(Br)cc2)C[C@H](OCCCCO)O1,35.5µM,0,0,0,0,0
COc1ccc(C(C)=NNc2ccc([N+](=O)[O-])cc2S(=O)(=O)Nc2ccccc2C(=O)O)c(OC)c1,?,-,0,0,45µM,?
COC(=O)c1cc2c(c3c4ccccc4n(S(=O)(=O)c4ccc(OC)cc4)c13)C(=O)N(Cc1ccco1)C2,39.8µM,-,-,-,-,-
CN(C)C(CNc1ccc(S(C)(=O)=O)cc1[N+](=O)[O-])c1ccccc1 (configuration not stated),0,0,0,0,0,0
Cc1nc2ccccc2c(C)c1CC(=O)NC1CCCCCC1,0,-,-,-,-,-
Cc1ccc(C(=O)/C=C/c2cc(Br)c(O)c(Br)c2)cc1,28µM,-,-,-,-,-
C=CCOc1ccc(C=O)cc1,0,-,-,-,-,-
O=C(c1ccc2c(c1)OCO2)N1CCC(n2cc(-c3nc(-c4ccccc4)no3)nn2)C1 (configuration not stated),0,-,-,-,-,-
SMILES,ALOX12 inh,POLB inh,Pol iota inh,POLK inh,POLH inh,PI5P4K alpha inh
COc1ccc(-n2c(SCC(=O)C(C)(C)C)nc3c(sc(=S)n3-c3ccccc3)c2=O)c(OC)c1,0,0,11.2µM,0,0,0
C#CCOCCOCCOCCNc1nc(N2CCN(C(=O)CCCCCCCCCCNC(=O)[C@H](CCCCN)n3cc(CCCC(=O)O)nn3)CC2)nc(N2CCN(C(=O)CCCCCCCCCCNC(=O)[C@H](CCCCN)n3cc(CCCC(=O)O)nn3)CC2)n1,-,-,?,0,0,-55.6
Nc1ccc(C(=O)OCCc2ccccc2)cc1,0,-,0,0,0,0
Cc1ccc(Cn2cc(-c3ccncc3)cc2C(=O)NC2CC2)cc1,28µM,-,-,-,-,-
CC1=NN(C(=O)c2ccncc2)C(=O)C1N=Nc1ccc2ccccc2c1 (configuration not stated),0,-,89µM,?,?,0
CCn1c(SCC(=O)Nc2ccc(OC)c(OC)c2)nc2c(c1=O)SCC2,0,0,0,0,0,0
C[C@@H]1O[C@@H](OC[C@H]2O[C@@H](Oc3c(-c4ccc(O)c(O)c4)oc4cc(O)cc(O)c4c3=O)[C@H](O)[C@@H](O)[C@@H]2O)[C@H](O)[C@H](O)[C@H]1O,0,8.91µM,0,23.8µM!,0,0
O=C(Nc1ccc(S(=O)(=O)Nc2ncccn2)cc1)c1nn(Cc2ccccc2)c(=O)c2ccccc12,0,?,?,0,79µM,0
COc1ccc(-n2cc(-c3ccccc3)[nH]c2=S)cc1,?,0,0,0,0,0
COc1ccc(Cn2cc3c(-c4ccc(F)cc4)nnc-3c3cc(OC)c(OC)cc32)cc1,?,79.4µM,0,0,0,0
O=C(NC(=S)Nc1ccccc1N1CCOCC1)c1ccc(-c2ccccc2F)o1,25.1µM,0,0,0,0,0
Cc1ccc2c(c1)C(=O)OC(C(=O)Nc1ccc(C(=O)O)cc1)C2 (configuration not stated),0,0,89µM,0,0,-
Cn1nc(C(=O)OCC(=O)Nc2cccc(C(F)(F)F)c2)c2ccccc2c1=O,0,-,-,-,-,-
CCNc1ccc(Br)cc(C(=O)/C=C/c2ccccc2Cl)c1=O,8.9µM,-,?,?,79µM,-
COCC(C)NC(=O)C1CCN(Cc2ccc(C)cc2)CC1 (configuration not stated),0,-,-,-,-,-
CCOc1ccc(CSCCNC(=S)Nc2ccccc2)cc1,44.7µM,0,0,0,0,0
Cc1nc(NC(=O)c2ccccc2)sc1-c1csc(Nc2ccccc2Cl)n1,40µM,-,-,-,-,-
CN(C)C[C@@H]1CN(C)C[C@H]1NS(=O)(=O)c1ccc(Br)cc1,0,-,-,-,-,-
CC(C)c1ccccc1OCCNC(=S)NC(=O)c1cccnc1,39.8µM,?,0,0,0,0
c1ccc(-c2nc3nonc3c3nc4ccccc4n23)cc1,0,45µM,0,0,0,-
O=C(NCCCNC(=O)c1ccccc1Cl)c1nc2ccccc2c(=O)[nH]1,0,-,-,-,-,-
S=c1sc2c(s1)SCCCS2,31.6µM,-,-,-,-,-
CCOC(=O)NC(CNC(=O)c1cccc(OC)c1)CC(C)C (configuration not stated),0,-,-,-,-,-
CCCC(=O)Oc1c(Sc2ccc(Cl)cc2)c(C)nn1-c1ccccc1,45µM,0,25µM,0,0,-
